Screening data: PubChem BioAssay, National Center for Advancing Translational Sciences (NCATS)
KDM5B inhibitor: KDM5B demethylase inhibition. Q9UGL1. KDM5B demethylase, FDH-coupled NADH fluorescence (FDH is formaldehyde dehydrogenase). Potency, µM (series often up to 57.7 µM), actives largely listed as inhibitors. 220,000 tested, 2.6% active. AID 1347165; active means well fitted inhibition curve with a large enough effect; further: nearly all actives have a fitted effect of over 70% in size
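Here, H3K4me3 peptide (12.5 µM in substrate mix) is demethylated by KDM5BΔAP, 200 nM final, after 10 min compound exposure. Formaldehyde product is coupled through FDH (0.25 U/mL in mix) to NADH fluorescence; 30-min ΔRFU feeds dose-response curves.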
Hits are given with their value; n = inactive. This is one part of a sample in which hits are shown more often than they occur.

SMILES	KDM5B inhibitor
COc1ccc(N(Cc2cccs2)C(=O)Cn2cnc3ccc(Cl)cc3c2=O)cc1	n
CCC(C(=O)NC1CC1)c1ccccc1 (stereo not given)	n
COC(=O)c1c(COc2ccc(C)nc2[N+](=O)[O-])nc2ccccc2c1C	n
Cc1scc(C(=O)NCc2cccnc2)c1C	n
CSCC(=O)N[C@H]1CCN2C(=O)c3cc(-c4cccs4)ccc3NC(=O)[C@H]12	35µM
O=C(C1CC(=O)N(c2n[nH]c3ccccc23)C1)N1CCN(c2ccc(Cl)cc2)CC1 (stereo not given)	n
CC1CCN(C(=O)c2cn3ccnc(-c4ccc(F)cc4)c3n2)CC1	n
CCn1c(NC(=O)CCc2nc(-c3ccc(OC)c(OC)c3)no2)nc2ccccc21	n
COCc1ccc2c(c1)c(OC(C)(C)C(=O)N1CCN(CCO)CC1)nn2Cc1ccccc1	n
Cc1cc(C(=O)NC2CCCC2)c2c(C3CCNCC3)noc2n1	n
O=C(CCC(=O)c1ccc(Cl)cc1)OCCOc1ccc(Br)cc1	n
CC(=O)c1ccc(N2CCN(CCS(=O)(=O)c3ccccc3)CC2)cc1	n
COC(=O)C1=C(N)OC2=C(C(=O)CC(C)(C)C2)C1c1cccc(Cl)c1 (stereo not given)	n
Cc1ccc2c(n1)N(C)[C@H](CO)CCN(Cc1ccc(F)c(F)c1)C2	n
COc1cc(/C=C(/C#N)c2nc3ccccc3[nH]2)ccc1OCCC(C)C	n
CC(=O)c1cccc(NCC(=O)Nc2ccccc2C#N)c1	n
CCc1ccccc1NC(=O)Cn1c(N2CCC(C)CC2)nc(C)cc1=O	n
COc1ccc(C(=O)Nc2ccc(-c3noc([C@@H]4CCCN4C)n3)cn2)cc1	n
O=C(c1ccc(F)c(F)c1)N1CCC2(CC1)NC(=O)N(Cc1ccc(F)cc1)C2=O	n
CC(C)c1cc(C(=O)NC2CCN(c3ncccc3C#N)CC2)n(C)n1	22µM
CCOC(=O)C(N)c1ccccc1 (stereo not given)	n
CCn1cc(S(=O)(=O)NCCc2ncc(C)n2Cc2ccc(F)cc2)cn1	n
COc1ccc(-c2nc3c(c(-c4ccccc4)n2)CN(C(=O)c2ccccc2F)CC3)cc1	n
CC(CC(=O)NCc1ccccc1Cl)S(=O)(=O)c1ccc2c(c1)CCN2C(=O)C1CC1 (stereo not given)	n
Cc1cccc(NC(=O)c2ccc3ccccc3n2)c1	n
SMILES	KDM5B inhibitor
CCCOc1ccccc1OCC(=O)Nc1ccc2oc(C)nc2c1	n
COc1ccc(C(=O)N[C@H]2C[C@H]3C(=O)Nc4ccc(-c5cccs5)cc4C(=O)N3C2)cc1	35µM
CCCn1c(=O)c2sc(N3CCCC3)nc2n(CC(=O)NC2CCCCC2)c1=O	n
Cc1noc(/C=C/c2ccccc2F)c1S(=O)(=O)N1CCC(C(=O)N2CCOCC2)CC1	n
COc1ccc(-c2ccc3c(c2)C(=O)N2CCN(C(=O)c4cccnc4)C[C@@H]2C(=O)N3)c(OC)c1	n
c1cc2c(cc1N1CCC(N[C@H]3C[C@@H]4OCC[C@H]34)CC1)CCC2	n
COCc1ccc2c(c1)c(OC(C)(C)C(=O)NCc1cnccn1)nn2Cc1cccnc1	n
C=CCN(C(=O)CN1CCC(CN2CCOCC2)CC1)c1ccccc1	n
Cc1ccccc1CN1CCc2nc(C(=O)NCCOc3ccccc3)oc2CC1	32µM
O=C(Nc1ccc(N2CCOCC2)cc1)c1cnccn1	n
Cc1ccc(C(=O)N2CCN(c3nnc4ccccn34)CC2)cc1	28µM
Cc1ccc(C2=NC3(CCN(C(=O)CSc4ccccc4)CC3)ON2)cc1	n
Cc1cc(N2CCC3(CC2)C(C(=O)O)CC(=O)N3C)ccn1 (stereo not given)	n
O=C(Nc1ccc2ncnc(N3CCCCC3)c2c1)c1ccsc1	n
O=C(NCCn1ccn2nc(-c3ccc(F)cc3)cc2c1=O)c1cccc(Cl)c1	n
COCCN1CCOc2nc(-c3ccc(F)c(Cl)c3)ncc2C1=O	n
C=CCN(C)C(=O)[C@@H](C)C1CC[C@@]2(C)Cc3sc(-c4cccnc4)nc3[C@@H](C)[C@@H]2[C@H]1O (stereo not given in full)	31.6µM
Cn1nc(C(=O)Nc2cc(-c3cccc(Cl)c3)no2)c2c1-c1ccccc1OC2	n
O=C1NCC2(CCN(Cc3cccc4ccccc34)CC2)Oc2ccccc21	n
CCN(Cc1ccncc1)C(=O)CCC1CCN(S(=O)(=O)c2ccccc2)CC1	n
COCCN1CCC(CNc2nccc(-c3ccccn3)n2)C1 (stereo not given)	28µM
COCCN1C(=O)CS(=O)C12CCN(C(=O)NCCc1ccccc1)CC2 (stereo not given)	n
COc1ccc(NC(=O)c2cc(OC)nc3ccccc23)cc1	n
Cc1ccc(-c2noc(CCC(=O)N3CCc4sccc4C3c3cccs3)n2)cc1 (stereo not given)	n
O=C(CC1NC(=O)c2ccccc2NC1=O)NC1CCCC1 (stereo not given)	n
SMILES	KDM5B inhibitor
Cc1cnc(C(=O)Oc2ccc(Cl)cc2)cn1	n
CCCn1nc(C(=O)Nc2ccc(C(C)(C)C)cc2)c2ccccc2c1=O	n
CC(C)C(C(=O)Nc1ccc(F)c(F)c1F)c1ccc(Cl)cc1 (stereo not given)	n
CC(C)(C)C(=O)N1CCCN(c2nc3ncccc3o2)CC1	35µM
N#Cc1ccc(S(=O)(=O)N2CCCCCCNC(=O)[C@@H]3CCC[C@@H]32)cc1	n
Cc1cc(C)cc(Nc2nc(C)c(C(=O)N(C)C)s2)c1	n
CCCCn1c(N)c(N(CC)C(=O)C2Cc3ccccc3C(=O)O2)c(=O)[nH]c1=O (stereo not given)	n
CC1(C)C(=O)N(Cc2ccccc2)[C@H]2CN(c3ccnc(N4CCOCC4)c3)C[C@@H]2[S+]1(=O)[O-]	n
Cn1nc(C2CCCN2)c2c(C(=O)NCC(F)(F)F)cc(C3CC3)nc21 (stereo not given)	79µM
COc1ccc(Cl)cc1NC(=O)c1ncoc1-c1ccc(C)o1	n
C[C@@H]1CN(C(=O)c2ccc3c(c2)NC(C)(CCCCc2ccccc2)CO3)C[C@H](C)O1 (stereo not given in full)	35µM
CSc1ccccc1-c1ccc(N2CCN(C)CC2)nn1	n
Clc1cccc(CN2CC[C@H](c3nnc(-c4ccncc4)o3)C2)c1	n
CC(C)NC(=O)c1noc(-c2ccc[nH]c2=O)n1	n
O=C(COC(=O)c1cc(=O)[nH]c2ccccc12)Nc1ccccc1	n
COc1ccc(-c2nc(-c3nnn4c3COC(c3ccc(C)cc3)C4)no2)cc1OC (stereo not given)	14µM
Cc1cccc(NC(=S)NNC(=O)C(c2ccccc2)c2ccccc2)c1C	n
CCN(CC)C(=O)c1cc2c(s1)CCC(C(=O)N1CCN(c3ccccn3)CC1)C2 (stereo not given)	28.2µM
O=C(NCc1ccnc2[nH]ccc12)c1cncc(Br)c1	n
CCOc1ccc(C(=O)N2CCCC3(C2)NC(=O)N(Cc2ccccc2)C3=O)cc1 (stereo not given)	n
CC1(CNC(=O)c2ccc3c(c2)OCO3)CCOCC1	n
Cc1ccc(CC(=O)N2CCN(c3nnc4ccc(C(F)(F)F)cn34)CC2)cc1	n
O=C1CCN(Cc2ccncc2)CCCC(C(=O)N2CCCC2)CCN1 (stereo not given)	n
Cc1ccc(C2c3[nH]c4ccccc4c3CCN2C(=O)c2ccccc2Br)cc1 (stereo not given)	n
COCc1ccc2c(c1)c(OC(C)(C)C(=O)NCC1CCOCC1)nn2CCC(C)C	35.5µM
CN(C)c1ccc(C(=O)N2CCN3C(=O)c4cc(-c5ccc6c(c5)OCO6)ccc4NC(=O)[C@H]3C2)cc1	35µM
